Rows were chosen to be rich in hits. Some 1.7% of all compounds tested hit in one or more screens of this group.
12-LOX inh: blocks human arachidonate 12S-lipoxygenase; hit rate 1.1% among 580,000; purified 12hLO, xylenol orange hydroperoxide absorbance; Potency, µM (series often up to 108 µM), without a hit: at the top dose activity change, negative = inhibition, hits mostly inhibitors; P18054; AID 1671190; note: % is set by controls: 0 for no effect and ±100 for the full control effect
Target sequence (P18054 whole entry, looked up): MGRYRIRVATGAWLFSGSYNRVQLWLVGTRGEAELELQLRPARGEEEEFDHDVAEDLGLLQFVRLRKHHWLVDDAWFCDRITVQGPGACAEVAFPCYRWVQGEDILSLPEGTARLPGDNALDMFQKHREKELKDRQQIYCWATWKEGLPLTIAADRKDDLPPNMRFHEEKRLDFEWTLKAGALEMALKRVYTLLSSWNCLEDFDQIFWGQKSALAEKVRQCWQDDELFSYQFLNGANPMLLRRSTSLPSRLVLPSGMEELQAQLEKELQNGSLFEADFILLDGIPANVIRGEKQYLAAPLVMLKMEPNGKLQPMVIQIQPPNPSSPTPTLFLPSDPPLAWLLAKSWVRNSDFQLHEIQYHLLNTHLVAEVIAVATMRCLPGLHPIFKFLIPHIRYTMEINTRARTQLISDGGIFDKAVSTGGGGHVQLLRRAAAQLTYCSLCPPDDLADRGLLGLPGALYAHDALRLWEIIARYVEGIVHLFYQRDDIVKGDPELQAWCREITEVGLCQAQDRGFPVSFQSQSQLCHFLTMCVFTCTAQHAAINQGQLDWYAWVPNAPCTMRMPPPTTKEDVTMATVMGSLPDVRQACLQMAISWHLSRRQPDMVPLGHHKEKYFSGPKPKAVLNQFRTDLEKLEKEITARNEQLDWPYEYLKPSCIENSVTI
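Purified human 12hLO (150 nM final) in 25 mM Hepes, 0.01% Triton X-100, pH 7.0 was preincubated 15 min at room temperature with compound. Then 40 uM arachidonic acid was added, 30 min. Hydroperoxide was read by Fe-XO absorbance ratio 573/405 nm.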
Apoferritin bind: binds horse apoferritin like a general anesthetic; P02791; apoferritin/1-aminoanthracene competitive binding, fluorescence; Potency, µM (titrated, usually from 77.5 µM), without a hit: at the highest dose activity change, negative = displacement, actives largely listed as inhibitors; hit rate 0.074% among 350,000; note: % is set by controls: 0 for no effect and ±100 for the full control effect; nearly all actives have a fitted effect of over 20% in size
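In PBS, apoferritin at 10 uM is loaded with 1-AMA from a 50% saturated solution. After 10 min of compound exposure at ambient temperature, reduced 535 nm fluorescence indicates probe displacement.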
rTrxR1 inhibitor: rat TrxR1 inhibition | hit rate 1% among 390,000 | recombinant rTrxR1, NADPH fluorescence consumption, selenite substrate | Potency, µM (highest dose often 114 µM), inactives show at the top dose activity change, negative = inhibition, most hits filed as inhibitors; note: % is set by controls: 0 for no effect and ±100 for the full control effect; nearly all actives have a fitted effect of over 65% in size
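Rat TrxR1 (90 nM in the dispensed reagent) was pre-reduced with 400 uM NADPH for 5 min at room temperature, then incubated with compound for 15 min. After 400 uM selenite was added, NADPH fluorescence (Ex 340/Em 450 nm) was followed for 8 min.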
TrxR1 substrate: rat thioredoxin reductase 1 substrate activity; O89049; purified TrxR1 substrate turnover, NADPH consumption readout; Potency, µM (titrated, usually from 114 µM), for inactives: top-dose activity change, negative = substrate turnover; hit rate 0.01% among 390,000; AID 588456; note: % is set by controls: 0 for no effect and ±100 for the full control effect; nearly all actives have a fitted effect of over 50% in size
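Rat TrxR1, dispensed at 90 nM, was prereduced with 400 uM NADPH (final) for 5 min at ~22 deg C, then incubated with compound 15 min before 400 uM selenite. A first-read NADPH fluorescence drop versus no-compound background flagged substrates.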
Glioma ERSR ind: inducers of ER stress response in human glioma cells | U87-MG GRP78 promoter luciferase reporter, 16 h | Potency, µM, for the others: at the top dose activation, hits mostly activators | hit rate 0.02% among 420,000 | AID 602332; note: series mostly up to about 76 µM; % of control where 0% means no effect; nearly all actives have a fitted effect of over 35% in size
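Stably transfected U87-MG glioma cells carrying a GRP78-based luciferase sensor; 16 h compound incubation. Luminescence end-point read 10 min after Bright-Glo addition at room temperature.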
IDH1 R132H inh: blocks human mutant IDH1 R132H enzyme; O75874; IDH1-R132H enzyme, NADPH consumption, diaphorase/resazurin fluorescence; Potency, µM (highest dose often 76.6 µM), for inactives: at the top dose activity change, negative = inhibition, hits mostly inhibitors; hit rate 0.093% among 390,000; AID 602179; note: % is set by controls: 0 for no effect and ±100 for the full control effect; nearly all actives have a fitted effect of over 65% in size
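IDH1-R132H (0.5 ug/mL dispensed) in pH 7.5 Tris buffer was preincubated 30 min with compound, then given a substrate mix of 0.016 mM NADPH and 2 mM alpha-KG for 80 min at room temperature; remaining NADPH was read by diaphorase/resazurin fluorescence.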
The depositor's hits bear a star; i = inactive; ? = inconclusive; . = no result shown; [ ] = another dose, or the depositor's remark. Calls come from the whole dose curve; as a rule, active = well fitted curve in the direction sought with a large enough effect; inconclusive = small, poorly fitted or top-dose-only effect, or another doubt; inactive = no such curve, though single readings can be large; an effect the other way counts as inactive or inconclusive. Potency is the fitted concentration of half-maximal effect.

SMILES	12-LOX inh	Apoferritin bind	rTrxR1 inhibitor	TrxR1 substrate	Glioma ERSR ind	IDH1 R132H inh
O=C(Cc1cccc(F)c1)N1CCOCC1	0%	.	13%	2%	-3%	-7%
CCc1ccc2cc3c(cc2n1)C(=O)c1ccccc1-3	7.9µM*	.	.	.	-5%	.
CC/C(=N/Nc1ccc(Cl)cc1)c1cnnc(SC)n1	?	-3%	0%[57.1 µM]	-1%[57.1 µM]	0%	7%
O=C(NC(=C(Cl)Cl)S(=O)(=O)c1ccc(Cl)cc1)c1ccccc1	-11%	-10%	45µM*	-14%	-14%	-1%
O=C(N1CCN(C/C=C/c2ccccc2)CC1)C(F)(F)C(F)(F)C(F)(F)C(F)(F)F	-12%	.	.	.	.	.
O=C(NCC(c1ccco1)N1CCc2ccccc2C1)c1ccc(Br)cc1 (centres undefined)	11µM*	.	-10%	-8%	-3%	11%
O=C(N/N=C/c1ccc([N+](=O)[O-])cc1)c1ccc(NS(=O)(=O)c2cccs2)cc1	-29%	.	-6%	-12%	0%	-6%
Cc1ccc(C)c(-c2csc(Nc3ccc(S(=O)(=O)Nc4nc(C)cc(C)n4)cc3)n2)c1	45µM*	.	.	.	.	.
CC(C)C[C@@H]1N[C@H](C(=O)NCc2ccncc2)Cc2cn(Cc3ccncc3)c3cccc1c23	45%	.	.	.	.	.
Cc1noc(CN(C)C(=O)c2ccc3oc(Cc4ccc(Cl)cc4)nc3c2)n1	20%	.	.	.	.	.
O=C(CCN1C(=O)c2ccccc2C1=O)Nc1sc2c(c1C(=O)NCc1ccco1)CCCC2	-3%	?	20µM*	1%[57.1 µM]	-4%	8%
COc1cccc(C(C2C(=O)CC(C)(C)CC2=O)C2C(=O)CC(C)(C)CC2=O)c1	-15%	-9%	?	5%	-5%	-9%
O=C(CCNc1cccc(F)c1)c1cc2ccccc2o1	?	?	7.9µM*	1%	0%	-5%
CC(=O)n1cc(N(C(=O)CCl)c2ccccc2)c2ccccc21	?	-8%	0.63µM*	0%	-14%	2%
Cc1ccc(C(=O)COC(=O)C2CC(=O)N(c3cc(C)ccc3C)C2)cc1 (centres undefined)	-3%	.	.	.	.	.
CCCCOc1ccc(C(=O)N2CCC(c3n[nH]c(=O)n3-c3ccc(C)cc3)CC2)cc1	7%	.	.	.	.	.
C[S+](=O)([O-])N1CC2(CCN(Cc3ccc(Cl)cc3)C2)Cc2ccccc21 (centres undefined)	45µM*	.	.	.	.	.
Cc1oc(-c2nc(C#N)c(N3CCCCC3)o2)cc1S(=O)(=O)N(C)c1ccccc1	11%	.	.	.	.	.
CC(C)C(C)NC(=O)COc1ncnc2c(Cl)cc(Cl)cc12 (centres undefined)	25%	.	.	.	.	.
O=C(CSc1ncccn1)NCC1Cc2cccc(-c3ncccn3)c2O1 (centres undefined)	11%	.	.	.	-2%	.
CCN(C(=O)c1cc2c(=O)[nH]c3ccc(C)cc3c2s1)c1ccc(F)cc1	-21%	-8%	23%[57.1 µM]	1%[57.1 µM]	-7%	-6%
O=c1cc(N2CCCCC2)c(-c2ccccc2)nn1Cc1ccc(Cl)cc1	?	-11%	-5%	8%[57.1 µM]	-3%	-4%
Cc1ccncc1C(=O)N1CCCC(c2nnnn2C)C1 (centres undefined)	10%	.	.	.	.	.
CCOC(=O)c1ccccc1NC(=O)COC(=O)c1nn(-c2ccccc2)c(=O)c2ccccc12	3%	.	.	.	.	.
C=CCn1c(CCc2cc(C(C)(C)C)c(O)c(C(C)(C)C)c2)n[nH]c1=S	35µM*	?	5%[57.1 µM]	0%[57.1 µM]	-4%	-9%
SMILES	12-LOX inh	Apoferritin bind	rTrxR1 inhibitor	TrxR1 substrate	Glioma ERSR ind	IDH1 R132H inh
O=C(Cc1ccc(N(Cc2ccc(F)cc2)C(=O)c2ccco2)cc1)Nc1ccc(F)cc1	5%	.	.	.	.	.
CC(c1ccccc1)N(CCC(c1ccccc1)C1CCOC(C)(C)C1)C(=O)c1ccco1 (centres undefined)	-27%	6%	?	-9%	-5%	?
CC1CN(Cc2ccccc2)c2ccccc2NC1=S (centres undefined)	35µM*	0%	1%	-2%	-2%	1%
CC(Oc1ccccc1Cl)C(=O)Nc1ccc(S(=O)(=O)N2CCN(C)CC2)cc1 (centres undefined)	?	.	20µM*	-2%	-3%	8%
COc1ccc(C(=O)/C(=C\c2ccco2)N2C=CC=CC2=C(C#N)C#N)cc1	.	?	8.9µM*	3%	-14%	6%
Cc1ccc(CN(C)C(=O)C2CCCN2C(=O)c2cccs2)o1 (centres undefined)	5%	-12%	10µM*	9%	0%	5%
Cc1ccnc(NC(=O)c2cc(-c3ccc(C)o3)nc3ccccc23)c1	10µM*	.	.	.	.	.
CNC(=O)C1(N2CCC[C@H]2C(=O)N2CCC[C@@H]2COC)CCCCC1	22µM*	.	.	.	.	.
COc1ccc(NC(=O)CN2CCCCC2)cc1S(=O)(=O)N1CCCCC1	2.5µM*	.	9%[57.1 µM]	8%[57.1 µM]	-4%	0%
CCc1ccc(C(=O)NC(C)(C)c2cn([C@H]3CN[C@H](C(=O)NC)C3)nn2)cc1	-6%	.	.	.	.	.
Cc1ccc(CCN2CCC3(Cc4ccccc4CN([S+](C)(=O)[O-])C3)C2)cc1 (centres undefined)	7.1µM*	.	.	.	.	.
COc1ccc(NC(=O)c2cc(-c3ccc(F)cc3OC)n[nH]2)c(C)c1	8%	.	.	.	-2%	.
COc1ccc(NC(=O)CSc2nc(O)cc(=O)n2-c2ccccc2OC)cc1	?	-17%	2%[11.4 µM]	7%[11.4 µM]	-5%	2%
CCOC(=O)C1CCN(c2nc3c(S(=O)(=O)c4ccccc4)nnn3c3ccsc23)CC1	-10%	4%	43%	22%	3%	2%
O=C(COC(=O)c1ccccc1O)NC12CC3CC(CC(C3)C1)C2	-2%	.	-10%	-8%	8%	2%
CCc1noc(-c2cccn3c(CNC(=O)Cc4ccccc4Cl)nnc23)n1	29%	.	.	.	.	.
Nc1ccc2oc(Cc3ccc(Cl)cc3)nc2c1	3%	-5%	50µM*	1%	.	.
c1ccc(-c2nnc([C@H]3CCN(C4CCOCC4)C3)o2)cc1	57%[176 µM]	.	.	.	.	.
Brc1ccccc1-c1nc(-c2ccccn2)no1	14µM*	.	.	.	.	.
CCN1CCc2nc(SCC(=O)Nc3ccc(OC)cc3)c(C#N)cc2C1	14%	-12%	18µM*	-1%	3%	6%
CCc1ccc(NC(=O)C(=O)NCC(c2ccc3c(c2)OCO3)N2CCOCC2)cc1 (centres undefined)	-14%	8%	5%[57.1 µM]	-1%[57.1 µM]	-5%	-12%
c1ccc(CCNc2nc(-c3c[nH]c4ccccc34)cs2)cc1	45µM*	.	.	.	.	.
CCOC(=O)c1oc2ccccc2c1CN1CCN(C)CC1	35µM*	5%	16%	3%	1%	9%

Compound activity deposited in PubChem BioAssay by National Center for Advancing Translational Sciences (NCATS).
